Hits are enriched below; roughly 6.1% of the tested compounds scored in any of these assays.
S2 tox: reduces viability in counter-screen for ATXN expression inhibitors. S2 cells (HEK-293 line with an ATXN2-luciferase reporter) viability, CellTiter-Fluor protease fluorescence, 24 h. AID 651635. Potency, µM (highest dose often 56.7 µM), most hits filed as cytotoxic. 400,000 compounds, 0.49% hits; further: nearly all actives have a fitted effect of over 40% in size
HepG2 tox: HepG2 cytotoxicity, counter-screen for TGF-b inhibitors; 410,000 compounds, 0.76% hits; AID 588856; Potency, µM (doses to about 46.1 µM), for inactives: top-dose activity change, negative = cytotoxicity, usual class: cytotoxic; HepG2 CAGA-GFP viability, ATP luminescence, 18 h
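HepG2 CAGA-GFP cells (1000/well, DMEM with 1% FBS) received compound, then TGF-beta at 500 pg/mL final, and were incubated 18 hours at 37 degrees C. Viability was read by CellTiter-Glo luminescence. Media-only wells were set as complete cell-killing and DMSO as no toxicity.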
Gal4-VP16 FLuc: counter-screen for ROR gamma inhibitors: Gal4-VP16 reporter; Potency, µM (highest dose often 53.6 µM), inactives show at the top dose activity, negative = inhibition, hits mostly inhibitors; Drosophila S2 Gal4-VP16 UAS-luciferase, luminescence, 20 h; 310,000 compounds, 3.5% hits;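 further: Gal4-VP16 expression switched on by copper sulfate through the metallothionein promoter; on the % scale 0 is the no-effect control and ±100 the full control effect; nearly all actives have a fitted effect of over 50% in size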
ATXN2 expr inh: ATXN2 expression inhibition. HEK-293 ATXN2-luciferase reporter, luminescence, 24 h. AID 1745845. 360,000 compounds, 0.72% hits. Potency, µM (highest dose often 57 µM), for inactives: at the top dose activity change, negative = inhibition, most hits filed as inhibitors; further: on the % scale 0 is the no-effect control and ±100 the full control effect; nearly all actives have a fitted effect of over 55% in size
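ATXN2-luciferase reporter cells (luciferase flanked by upstream and downstream ATXN2 gene portions) were treated 24 h at 37 °C with compounds at up to 57 uM. SteadyGlo luminescence gave expression; GF-AFC fluorescence gave viability.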
TGFb SMAD3 inh: blocks TGF-b signaling | HepG2 CAGA-GFP TGF-b/SMAD3 reporter, GFP fluorescence, 18 h; TGF-beta stimulated, 500 pg/mL final | Potency, µM (doses to about 46.1 µM), inactives show at the highest dose activity, negative = inhibition, actives largely listed as inhibitors | 410,000 compounds, 1.2% hits | AID 588855; further: on the % scale 0 is the no-effect control and ±100 the full control effect; nearly all actives have a fitted effect of over 65% in size
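Cell-based qHTS in HEPG2 carrying a CAGA-GFP Smad reporter; compounds added before 500 pg/mL final TGF-beta, 18 h incubation at 37 degrees C, GFP fluorescence quantified per cell by imaging cytometry.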
RORg inh: inhibitors of mouse ROR gamma transcriptional activity; Potency, µM (top dose mostly 53.6 µM), inactives show at the highest dose activity change, negative = inhibition, usual class: inhibitors; 310,000 compounds, 5.4% hits; Drosophila S2 Gal4-RORgamma UAS-luciferase reporter, 20 h; further: on the % scale 0 is the no-effect control and ±100 the full control effect; nearly all actives have a fitted effect of over 60% in size
Target sequence (P51450 whole entry, looked up, the tested form may be a part): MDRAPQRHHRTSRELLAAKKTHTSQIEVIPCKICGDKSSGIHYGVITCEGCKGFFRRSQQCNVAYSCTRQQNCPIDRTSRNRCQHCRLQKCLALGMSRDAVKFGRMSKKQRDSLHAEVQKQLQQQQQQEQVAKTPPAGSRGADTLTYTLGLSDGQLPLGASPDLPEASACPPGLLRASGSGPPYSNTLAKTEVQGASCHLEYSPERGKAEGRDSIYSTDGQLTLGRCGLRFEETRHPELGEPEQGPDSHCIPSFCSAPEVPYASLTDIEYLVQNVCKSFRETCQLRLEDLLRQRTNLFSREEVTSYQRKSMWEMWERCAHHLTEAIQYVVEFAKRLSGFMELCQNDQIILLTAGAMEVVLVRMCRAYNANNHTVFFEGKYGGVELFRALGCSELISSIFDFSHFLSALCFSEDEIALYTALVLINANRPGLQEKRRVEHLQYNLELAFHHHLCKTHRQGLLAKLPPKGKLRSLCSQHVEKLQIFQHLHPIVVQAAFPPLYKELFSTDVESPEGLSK
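Read-out: Photinus luciferase luminescence; inhibitors lower reporter signal. Insect Schneider cells with Gal4-ROR gamma fusion under metallothionein promoter, UAS reporter; 700 uM final copper sulfate induction, 20 hr, ambient temperature.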
The depositor's hits bear a star. The call rests on the fitted dose curve; in most records, active means well fitted curve in the direction sought with a large enough effect; inconclusive means small, poorly fitted or top-dose-only effect, or another doubt; inactive means no such curve, though single readings can be large; an effect the other way counts as inactive or inconclusive. Potency means the concentration at half of the fitted maximal effect.

O=C(O)CCc1nc(-c2ccccc2)no1 was read as S2 tox inactive, HepG2 tox -10%, Gal4-VP16 FLuc 0%, ATXN2 expr inh -2%, TGFb SMAD3 inh -5% and RORg inh -15%.
Screening CCC1(C)Cc2ccccc2-c2nc(NN)[nH]c(=O)c21 (centres undefined) returned S2 tox inactive, HepG2 tox -12%, Gal4-VP16 FLuc inconclusive, ATXN2 expr inh -12%, TGFb SMAD3 inh 8% and RORg inh 16µM*.
`Cc1cccc(C)c1NC(=O)c1nc(S(=O)(=O)Cc2ccccc2)ncc1Cl` gave S2 tox inconclusive, HepG2 tox -178%, Gal4-VP16 FLuc 5µM*, ATXN2 expr inh inconclusive, TGFb SMAD3 inh 11µM* and RORg inh 10µM*.
`COc1cc(OC)cc(-c2nnc(NC(=O)c3ccc4c(c3)OCCO4)o2)c1` gave S2 tox inactive, HepG2 tox -21%, Gal4-VP16 FLuc 0.63µM*, TGFb SMAD3 inh 3% and RORg inh 0.32µM*.
For Cc1cc(S(=O)(=O)c2ccc([N+](=O)[O-])cn2)ccc1Br the results were HepG2 tox 2%, ATXN2 expr inh inconclusive and TGFb SMAD3 inh inconclusive.
O=c1c(Cc2ccc(Cl)cc2Cl)c(O)ccn1CC(F)(F)F was read as S2 tox inactive, HepG2 tox 8%, Gal4-VP16 FLuc inconclusive, ATXN2 expr inh 4%, TGFb SMAD3 inh -12% and RORg inh 0%.
CS(=O)(=O)N1CCN(/[N+]([O-])=N/Oc2ccc([N+](=O)[O-])cc2[N+](=O)[O-])CC1 was read as HepG2 tox -99% and TGFb SMAD3 inh inconclusive.
COc1cc(OC)c(OC)cc1/C=C/c1nccc2ccccc12 was read as HepG2 tox -17% and TGFb SMAD3 inh -20%.
Screening COc1cccc(/C=N/n2c(COc3ccccc3)n[nH]c2=S)c1O returned S2 tox inactive, HepG2 tox -11%, Gal4-VP16 FLuc inconclusive, ATXN2 expr inh 13%, TGFb SMAD3 inh -1% and RORg inh 13µM*.
CC(=O)Nc1ccc(S(=O)(=O)NC2(C(F)(F)F)C(=O)Nc3c2c(=O)[nH]c(=O)n3-c2ccc(C)c(C)c2)cc1 (centres undefined) was read as S2 tox inactive, HepG2 tox -25%, ATXN2 expr inh 11% and TGFb SMAD3 inh -1%.
Screening CC[C@H](C)[C@H](NC(=O)[C@H](CC(C)C)NC(=O)[C@@H](N)CO)C(=O)NCC(=O)N[C@@H](CCCN=C(N)N)C(=O)N[C@@H](CC(C)C)C(=O)O returned Gal4-VP16 FLuc -15% and RORg inh 0%.
CCCCCCCCCCCCCCCC[n+]1ccc(CC(O)c2c(C)[nH]c3ccccc23)c2ccccc21 (centres undefined) was read as HepG2 tox 8.9µM* and TGFb SMAD3 inh inconclusive.
Screening CCOC(=O)c1c(C)[nH]c(C(=O)OCc2ccc([N+](=O)[O-])cc2)c1C returned S2 tox inactive, HepG2 tox -3%, Gal4-VP16 FLuc -10%, ATXN2 expr inh -1%, TGFb SMAD3 inh 0% and RORg inh -1%.
For COc1ccc(-n2nc(C(=O)c3cccs3)cc(-c3nc4ccccc4[nH]3)c2=N)cc1 the results were S2 tox inconclusive, HepG2 tox -26%, Gal4-VP16 FLuc 3.5µM*, ATXN2 expr inh inconclusive, TGFb SMAD3 inh 20% and RORg inh 3.2µM*.
`Cc1cccc(NC(=S)NC(=O)CCc2ccccc2)c1` gave S2 tox inactive, HepG2 tox 1%, Gal4-VP16 FLuc inconclusive, ATXN2 expr inh 13%, TGFb SMAD3 inh inconclusive and RORg inh 10µM*.
`Cc1cc(C)c(NC(=S)NC(NC(=O)c2ccccc2)C(Cl)(Cl)Cl)c(C)c1` (centres undefined) gave S2 tox inactive, HepG2 tox -49%, Gal4-VP16 FLuc inconclusive, ATXN2 expr inh inconclusive, TGFb SMAD3 inh inconclusive and RORg inh 20µM*.
Screening O=C(COC(=O)c1ccc([N+](=O)[O-])o1)NCc1ccccc1 returned S2 tox inactive, HepG2 tox -57%, ATXN2 expr inh -7% and TGFb SMAD3 inh inconclusive.
For CCOC(=O)NC(N(O)c1cccc(Cl)c1)C(Cl)(Cl)Cl (centres undefined) the results were S2 tox inactive, HepG2 tox 1%, Gal4-VP16 FLuc 8%, ATXN2 expr inh -5%, TGFb SMAD3 inh -29% and RORg inh 5µM*.
`C/C(=N\NC(=O)c1ccccc1)c1nc2ccccc2n1C` gave S2 tox inactive, HepG2 tox 2%, Gal4-VP16 FLuc 3.2µM*, ATXN2 expr inh 0%, TGFb SMAD3 inh -2% and RORg inh 1.6µM*.
Screening CCc1cccc(C)c1NC(=O)COC(=O)c1c2c(nc3ccccc13)/C(=C\c1cccs1)CCC2 returned S2 tox inactive, HepG2 tox -1%, Gal4-VP16 FLuc -24%, ATXN2 expr inh 1%, TGFb SMAD3 inh inconclusive and RORg inh inconclusive.
For O=C1C(=C(I)I)c2ccccc2-c2ccccc21 the results were HepG2 tox 11µM*, ATXN2 expr inh inconclusive and TGFb SMAD3 inh 6.3µM*.
For O=C(Nc1ccccc1)N(Cc1cccc(Cl)c1)c1ccccn1 the results were S2 tox inactive, HepG2 tox -6%, ATXN2 expr inh 4% and TGFb SMAD3 inh 11%.
`CCC(C)NC(=O)CSc1nc2ccc(N3CCOCC3)cc2c(=O)n1CCc1ccccc1` (centres undefined) gave Gal4-VP16 FLuc inconclusive and RORg inh 7.9µM*.
Cc1ccc(Sc2ccc(N3CCC(C(=O)Nc4ccc(Cl)cc4)CC3)nn2)cc1 was read as S2 tox inactive, HepG2 tox -5%, ATXN2 expr inh -4% and TGFb SMAD3 inh 0%.
Screening Cc1c([N+](=O)[O-])cnc(Sc2ccccc2)c1[N+](=O)[O-] returned S2 tox 14µM*, HepG2 tox 20µM* and TGFb SMAD3 inh 13µM*.
`CCN(CC)S(=O)(=O)c1ccc(C(=O)Nc2nnc(-c3ccco3)o2)cc1` gave S2 tox inactive, HepG2 tox -46%, Gal4-VP16 FLuc 1.3µM*, TGFb SMAD3 inh -8% and RORg inh 0.56µM*.
Screening CC1CCN(C(=O)c2cc3c(ccc4ccccc43)o2)CC1 returned S2 tox inactive, HepG2 tox -31%, Gal4-VP16 FLuc 10µM*, ATXN2 expr inh 3%, TGFb SMAD3 inh -4% and RORg inh 4.5µM*.
Cc1cc(N2CCOCC2)nc(SCC(=O)c2ccc(Cl)cc2)n1 was read as S2 tox inactive, HepG2 tox -2%, Gal4-VP16 FLuc 5%, ATXN2 expr inh 1%, TGFb SMAD3 inh 2% and RORg inh -11%.
